Assay in all cases: NCI-60 one-dose screen, 48 h (100 = growth as untreated, 0 = no growth, -100 = all killed)
For one assay, the system named is HT29 colon. Particulars: 10 µM unless noted.
The test system of the next assay is SNB-75 CNS. Particulars: 10 µM unless noted.
The subject of another assay is SNB-19 CNS. Conditions: 10 µM unless noted.
The next assay relates to U251 CNS. Conditions: 10 µM unless noted.
Another assay deals with PC-3 prostate. Conditions: 10 µM unless noted.
In a further assay the test system is SK-MEL-5 melanoma. Particulars: 10 µM unless noted.
Another assay deals with UACC-62 melanoma. Particulars: 10 µM unless noted.
A further assay has as its system LOX IMVI melanoma. Conditions: 10 µM unless noted.
A further assay deals with SK-MEL-28 melanoma. Conditions: 10 µM unless noted.
The next assay has as its system SK-MEL-2 melanoma. Particulars: 10 µM unless noted.
The next assay has as its system SN12C renal. Particulars: 10 µM unless noted.
The subject of another assay is UO-31 renal. Particulars: 10 µM unless noted.
The subject of the next assay is TK-10 renal. Particulars: 10 µM unless noted.
A further assay has as its system CAKI-1 renal. Conditions: 10 µM unless noted.
For a further assay, the system named is A498 renal. Particulars: 10 µM unless noted.
The next assay concerns CCRF-CEM leukemia. Conditions: 10 µM.
A further assay concerns MOLT-4 leukemia. Particulars: 10 µM unless noted.
A further assay relates to EKVX NSCLC. Conditions: 10 µM.
The next assay concerns ACHN renal. Particulars: 10 µM unless noted.

The source of these data is PubChem BioAssay (NCI).

The structures appear in SMILES notation. About 83,000 compounds went through this panel and 20% of them were active in at least one assay; those are over-represented in the sample as a whole.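 In brief: 96-well plates, 48 h treatment, single concentration, percent growth endpoint.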 A number with no mark means an inactive call. Activity calls are given as the source filed them. How the source made its calls: active means growth percent below 10; inactive means the rest.

As for `C/C(=C\c1ccc2ccccc2c1)[N+](=O)[O-]`, the growth with HT29 colon was -9.28% (active); in the assay with SNB-75 CNS, 78%; with SNB-19 CNS, 90.6%; with U251 CNS it was 72.7%; with PC-3 prostate it was 25.3%; in the assay with SK-MEL-5 melanoma, 71.3%. The growth in the assay with UACC-62 melanoma was 78.2%; with LOX IMVI melanoma, -80.9% (active); in the assay with SK-MEL-28 melanoma it was 37%; in the assay on SK-MEL-2 melanoma it was 4.49% (active); with SN12C renal, 89.6%; with UO-31 renal, -80.1% (active). The growth is -47% (active) with TK-10 renal; -79.2% (active) in the assay on CAKI-1 renal; 103% in the assay on A498 renal; -25.4% (active) with CCRF-CEM leukemia; -1.16% (active) in the assay on MOLT-4 leukemia.
For `COc1ccc(/C=C(/C(=O)N2CCN(c3ccc(C)cc3)CC2)c2cc(OC)c(OC)c(OC)c2)cc1N`, the growth in the assay on HT29 colon was 3.34% (active); with SNB-75 CNS it was 9.7% (active); with SNB-19 CNS it was 33.6%; in the assay on U251 CNS, 22%; in the assay with PC-3 prostate it was 9.56% (active); with SK-MEL-5 melanoma, -30.7% (active). The growth with UACC-62 melanoma is 40%; with LOX IMVI melanoma, 22.2%; in the assay with SK-MEL-28 melanoma, 54.3%; with SK-MEL-2 melanoma it was 23.7%; in the assay on EKVX NSCLC, 45.5%; with SN12C renal it was 28.8%. Also, the growth with UO-31 renal was 51.2%; in the assay on TK-10 renal it was 76.7%; in the assay with ACHN renal it was 30.5%; with A498 renal, -11.1% (active); in the assay on CCRF-CEM leukemia, 13.4%; with MOLT-4 leukemia, 17.5%.
Consider `[2H]c1nc(=Nc2cc(NC(=O)C=C)c(N(C)CCN(C)C)cc2OC)[nH]c(-c2cn(C([2H])([2H])[2H])c3ccccc23)c1[2H]`, for which the growth in the assay on HT29 colon is -3.69% (active); with SNB-75 CNS, 66.9%; with SNB-19 CNS, 55.8%; in the assay on U251 CNS, 40.9%; in the assay with PC-3 prostate, 50.2%; with SK-MEL-5 melanoma, 63.5%. Further, the growth in the assay on UACC-62 melanoma is -10.7% (active); in the assay with LOX IMVI melanoma, 39.2%; in the assay with SK-MEL-28 melanoma it was 37.5%; with SK-MEL-2 melanoma, 55.8%; in the assay on EKVX NSCLC it was 39.7%; with SN12C renal it was 35.3%. Further, the growth in the assay with UO-31 renal is 24.2%; with TK-10 renal it was 26.8%; in the assay on ACHN renal it was 23.3%; with A498 renal, 36.7%; in the assay on CCRF-CEM leukemia it was 18.4%; with MOLT-4 leukemia, 13.3%.
With `C=CN(C)S(C)(=O)=O`, the growth with HT29 colon is 72.1%; with SNB-75 CNS, 32.6%; with SNB-19 CNS, 50.1%; with U251 CNS it was 19.2%; in the assay with PC-3 prostate, 16.9%; in the assay with SK-MEL-5 melanoma, 12.1%. The growth is 43% in the assay on UACC-62 melanoma; 29.7% with LOX IMVI melanoma; 38.7% in the assay with SK-MEL-28 melanoma; -8.09% (active) with SK-MEL-2 melanoma; 42.5% in the assay with SN12C renal; 18.2% in the assay on UO-31 renal. The growth in the assay on TK-10 renal is 53.2%; in the assay on ACHN renal, 39.5%; in the assay on CAKI-1 renal, -7.94% (active); with A498 renal, 105%; in the assay on CCRF-CEM leukemia, 16.9%; in the assay with MOLT-4 leukemia, 30.1%.
In the case of `CC/C(=N\Nc1nc2ccccc2n1C)c1ccccn1`, the growth was 21.2% with HT29 colon; 19.5% in the assay on SNB-75 CNS; 18.8% with SNB-19 CNS; 10.4% in the assay with U251 CNS; 26.5% with PC-3 prostate; -50.7% (active) in the assay with SK-MEL-5 melanoma. Besides, the growth in the assay with UACC-62 melanoma is -13.9% (active); in the assay on LOX IMVI melanoma, -15% (active); with SK-MEL-28 melanoma it was 16.2%; in the assay with SK-MEL-2 melanoma, 37.6%; in the assay with EKVX NSCLC, 6.6% (active); in the assay with SN12C renal it was 13.6%. Besides, the growth with UO-31 renal was -10.3% (active); in the assay on TK-10 renal, 33.5%; in the assay with ACHN renal it was 0.59% (active); in the assay on CAKI-1 renal, 2.28% (active); in the assay with A498 renal it was -20.7% (active); in the assay with CCRF-CEM leukemia, 7.72% (active). The growth in the assay with MOLT-4 leukemia is 1.52% (active).
As to `C/C(CCC(=O)O)=N/Nc1ccc([N+](=O)[O-])cc1`, the growth was 86.1% in the assay on HT29 colon; 101% with SNB-75 CNS; 94.4% in the assay on SNB-19 CNS; 75.7% in the assay with U251 CNS; 65.1% in the assay with PC-3 prostate; 46.3% in the assay with SK-MEL-5 melanoma. In addition, the growth is 23% in the assay with UACC-62 melanoma; 23.9% in the assay with LOX IMVI melanoma; 104% in the assay with SK-MEL-28 melanoma; 26.9% in the assay with SK-MEL-2 melanoma; 63.1% with EKVX NSCLC; 77.1% with SN12C renal. For the same compound, the growth with UO-31 renal was 39%; in the assay on TK-10 renal it was 88.1%; in the assay with ACHN renal it was 36.3%; with CAKI-1 renal, 25.7%; in the assay on A498 renal, 75.8%; in the assay with CCRF-CEM leukemia it was 18.2%. The growth in the assay with MOLT-4 leukemia was 37.3%.
As for `COC(=O)[C@H](Cc1cn(C)cn1)NC(=O)[C@@H](NC(=O)Nc1cc(C(F)(F)F)cc(C(F)(F)F)c1)C(C)(C)C`, the growth in the assay on HT29 colon is -66.9% [100 µM] (active); in the assay on SNB-75 CNS, -55.1% [100 µM] (active); with SNB-19 CNS it was -91.6% [100 µM] (active); with U251 CNS, -89.9% [100 µM] (active); in the assay with PC-3 prostate, -92.9% [100 µM] (active); with SK-MEL-5 melanoma, -67.4% [100 µM] (active). The growth with UACC-62 melanoma is -88.5% [100 µM] (active); in the assay with LOX IMVI melanoma, -86.6% [100 µM] (active); in the assay on SK-MEL-28 melanoma, -92.3% [100 µM] (active); with SN12C renal, -91.8% [100 µM] (active); in the assay on UO-31 renal, 61.1% [100 µM]; in the assay on TK-10 renal it was -82% [100 µM] (active). Besides, the growth with ACHN renal was 0.692% [100 µM] (active); in the assay with CAKI-1 renal it was 55% [100 µM]; in the assay on A498 renal it was -77% [100 µM] (active).
On to `COc1ccc2oc(=O)cc(CN3C(=O)S/C(=C\c4ccc(Cl)cc4)C3=O)c2c1`, for which the growth in the assay on HT29 colon is 103%; with SNB-75 CNS, 98.7%; in the assay with SNB-19 CNS it was 99%; in the assay with U251 CNS, 101%; in the assay on PC-3 prostate, 91.8%; in the assay with SK-MEL-5 melanoma, 101%. Further, the growth with UACC-62 melanoma was 83.1%; with LOX IMVI melanoma it was 95.2%; in the assay with SK-MEL-28 melanoma, 101%; in the assay on SK-MEL-2 melanoma, 106%; with EKVX NSCLC, 93%; in the assay with SN12C renal, 108%. In addition, the growth with UO-31 renal is 83.4%; in the assay with TK-10 renal, 108%; with A498 renal, 106%; in the assay with CCRF-CEM leukemia, 86.5%; in the assay with MOLT-4 leukemia it was 89.2%.
Turning to `O=C(Nc1ccc(-n2cc(-c3ccncc3)c(-c3ccc(Cl)c(O)c3)n2)cc1)c1cc(Cl)cc(Cl)c1`, the growth in the assay on HT29 colon was 1.94% (active); in the assay with SNB-75 CNS, 16.4%; with SNB-19 CNS, 72.4%; in the assay with U251 CNS it was 41.9%; with SK-MEL-5 melanoma, -85.1% (active); in the assay with UACC-62 melanoma it was 39.2%. Further, the growth with LOX IMVI melanoma is 40.3%; in the assay with SK-MEL-28 melanoma it was 29.7%; with EKVX NSCLC, 75.7%; with SN12C renal it was 70.2%; with UO-31 renal, 12.3%; in the assay on TK-10 renal, 61.3%. In addition, the growth is 57.3% with ACHN renal, -32.1% (active) in the assay with CAKI-1 renal, 95.9% with A498 renal and 24.3% in the assay with MOLT-4 leukemia.
`COc1cc(OC)cc(-c2ccc(-c3ccc(C(=N)N)cc3)s2)c1`: the growth was -68.8% (active) in the assay on HT29 colon; -94.9% (active) with SNB-75 CNS; -71.8% (active) with SNB-19 CNS; -94.7% (active) in the assay on PC-3 prostate; -100% (active) with SK-MEL-5 melanoma; -85.1% (active) with UACC-62 melanoma. Besides, the growth in the assay on LOX IMVI melanoma was -86.3% (active); in the assay with SK-MEL-28 melanoma, -87.7% (active); in the assay with SK-MEL-2 melanoma, -58.3% (active); in the assay with EKVX NSCLC, -83.6% (active); in the assay on SN12C renal, -76.9% (active); with UO-31 renal, -78% (active). Further, the growth is -83.7% (active) with TK-10 renal; -90% (active) with ACHN renal; -93.7% (active) with CAKI-1 renal; -92% (active) with A498 renal; -59.7% (active) in the assay with CCRF-CEM leukemia.
